# Screening results (PubChem)
# The list is not random: actives were taken first. Their share in the collection is about 19%.
# HT1080 IDH1KD tx: HT-1080 IDH1 knockdown cell toxicity (counter line); 360,000 tested, 2% active; AID 686971; Potency, µM (top dose mostly 46.1 µM), for inactives: at the top dose activity, negative = toxicity, most hits filed as cytotoxic; HT-1080 IDH1 knockdown viability, ATP luminescence, 48 h;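 note: potency is the fitted concentration of half-maximal effect; 0% = DMSO wells and -100% = cell-free medium wells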
#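 Assay cells: HT-1080 with IDH1 knockdown, 750 per well, RPMI/5% FBS. Exposure: 48 h at 37 °C following 2 h pre-incubation. Read: CellTiter-Glo luminescence; fitted concentration-response, curve class assigned.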
# DT40 TDP1 no CPT: qHTS for Inhibitors of human tyrosyl-DNA phosphodiesterase 1 (TDP1): qHTS in cells in absence of CPT | DT40 Tdp1-/- hTDP1 cells, no CPT, ATP luminescence, 48 h | Potency, µM (top dose mostly 46.2 µM), for the others: at the top dose activity change, negative = growth inhibition, hits mostly inhibitors | 420,000 tested, 15% active | AID 686978, 2013; note: potency is the fitted concentration of half-maximal effect; nearly all actives have a fitted effect of over 55% in size
#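 Luminescent ATP content (CellTiter-Glo) served as the growth readout. Knockout chicken DT40 cells expressing human TDP1 were exposed to compounds without camptothecin for a minimum 48 hr at 37 °C.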
# HT1080NT lethal: kills 2HG-producing HT-1080-NT fibrosarcoma cells. Potency, µM (top dose mostly 46.1 µM), without a hit: at the top dose activity, negative = less viability, hits mostly cytotoxic. 360,000 tested, 1.6% active. HT-1080-NT fibrosarcoma viability, CellTiter-Glo ATP luminescence, 48 h;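 note: NT is the 2HG producing partner of a matched IDH1 knockdown line; potency is the fitted concentration of half-maximal effect; 0% = DMSO-treated cells and -100% = media-only wells without cells; nearly all actives have a fitted effect of over 55% in size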
#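 750 cells/well, RPMI + 5% FBS; 2 h settle, compound pin-transfer, 48 h at 37 degrees C. CellTiter-Glo 10 min RT, luminescence. Normalized to DMSO and media-only wells.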
# IL1B secr inh: inhibitors of inflammasome signaling (IL-1 beta secretion). 360,000 tested, 4.7% active. activity change, % at 57.5 µM. AID 743279. THP-1 LPS/ATP IL-1B secretion, AlphaLISA, 16 h; hits give low values; in the data active = activity change below about -50%; inconclusive = mostly about -30% to -49%
#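 THP-1 cells pretreated 1 hr with compounds (up to 57.5 uM final), then stimulated with LPS (250 ng/mL final) plus ATP (1.25 mM final); secreted IL-1B measured by AlphaLISA after 16 hr, decreased signal indicating inhibition.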
# DT40 TDP1 CPT: DT40-hTDP1 cell growth loss with CPT; chicken DT40 Tdp1-/-;hTDP1 cells + 20 nM CPT, ATP luminescence, 48 h; Potency, µM (top dose mostly 46.2 µM), for inactives: top-dose activity change, negative = growth inhibition, actives largely listed as inhibitors; 420,000 tested, 12% active; AID 686979; note: potency is the fitted concentration of half-maximal effect; nearly all actives have a fitted effect of over 55% in size
#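 Chicken DT40 Tdp1-/- cells complemented with human TDP1, 400 cells/well, exposed to compounds plus 20 nM camptothecin for at least 48 h at 37 C; viability read as ATP content by CellTiter-Glo luminescence.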
# ELG1 repair inh: ELG1-dependent DNA repair inhibition | HEK293T ELG1-luciferase reporter, luminescence, 16 h; DNA damage induced by 5-fluorouridine | 330,000 tested, 2.3% active | Potency, µM (series often up to 46.1 µM), inactives show at the top dose activity change, negative = inhibition, actives largely listed as inhibitors; note: potency is the fitted concentration of half-maximal effect; nearly all actives have a fitted effect of over 55% in size
#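 Quantitative HTS, concentration-response format. 2,000 cells/well co-treated with 5-fluorouridine and compound, 16 hr in 5% CO2 at 37 °C; ONE-Glo luminescence read after 30 min.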
# * = called active by the depositor; u = inconclusive; x = not tested or not shown. Unless noted, calls come from the whole dose curve; as a rule, active = well fitted curve in the direction sought with a large enough effect; inconclusive = small, poorly fitted or top-dose-only effect, or another doubt; inactive = no such curve, though single readings can be large; an effect the other way counts as inactive or inconclusive. Unless noted, % is set by controls: 0 for no effect and ±100 for the full control effect.
SMILES,HT1080 IDH1KD tx,DT40 TDP1 no CPT,HT1080NT lethal,IL1B secr inh,DT40 TDP1 CPT,ELG1 repair inh
COc1cccc(C(=O)N2CCCc3ccccc32)c1OC,-3%,u,-4%,24,-8%,x
COc1cccc(NC(=O)C2(C)CCN2Cc2ccc(OC(C)C)cc2)c1 (stereo not given),5%,u,9%,0,u,x
O=S(=O)(c1ccc(-c2cnc(C3CC3)o2)cc1)N1CCN(c2cccc(Cl)c2)CC1,x,3.3µM*,x,x,4.1µM*,x
CCOc1ccc(NC(=O)CN(C)C(=O)c2cc(-c3ccco3)nc3ccccc23)cc1OCC,-5%,18µM*,-20%,-5,18µM*,x
CCC(Oc1ccc(F)cc1)C(=O)Nc1nc2c(s1)CCCC2 (stereo not given),x,16µM*,x,x,u,x
O=C(NCCc1c[nH]c2ccccc12)c1ccc([N+](=O)[O-])o1,u,23µM*,u,-87*,15µM*,x
Cc1cc(-c2nnc(CCC(=O)N3CCN(Cc4cccnc4)CC3)o2)c(C)o1,4%,-24%,8%,12,3%,-1%
CC(=O)/C(=N\Nc1ccccc1)Oc1ccc([N+](=O)[O-])cc1,-2%,6%,-8%,28,-17%,6%
Cc1ccc2nc(-c3ccccc3)c(NC(=O)c3ccco3)n2c1,3%,-3%,11%,-20,-8%,15%
CCN1C(=O)c2ccccc2Sc2ccc(NC(=O)COc3ccc(Cl)cc3)cc21,x,18µM*,x,x,16µM*,x
CCCC(=O)Nc1c(-c2cccs2)c(=O)c2ccccc2n1CC,x,x,x,x,x,6%
COc1cc(Br)cc(-c2nc3c(c(=O)[nH]c(=O)n3Cc3ccccc3)n2C)c1O,-2%,23µM*,-1%,28,16µM*,-7%
Cc1cn2c(=O)cc(COc3ccccc3NC(=O)c3ccc(Cl)cc3)nc2s1,x,-3%,x,x,-1%,x
COc1ccc(/C=N/N(C(C)=O)c2nc(-c3ccc(C)cc3)cs2)cc1,5%,13µM*,15%,u,-27%,3%
Cc1ccoc1C(=O)N1CCCCC1C(=O)O (stereo not given),-6%,18µM*,14%,22,u,9%
Nc1[nH]c(C(=O)c2ccccc2)c(-c2ccc(Cl)cc2Cl)c1C(=O)c1ccc(Br)cc1,1%,-6%,12%,0,0%,x
CCOC(=O)c1ccc(N2C(=O)c3n[nH]c(C)c3C2c2ccc(OCC)cc2)cc1 (stereo not given),x,10µM*,x,x,u,x
CC(=O)Nc1ccc(S(=O)(=O)N2CCC(n3cnc4cc(F)ccc43)CC2)cc1,3%,u,-14%,-3,u,10µM*
COc1cc(OC)c2c(-c3ccccc3)cc(=O)oc2c1C(CCN1CCCC(C)C1)c1ccc(N(C)C)cc1 (stereo not given),-18%,21µM*,-20%,-27,u,-13%
CC1CCN(S(=O)(=O)c2ccc3c(c2)oc(=O)n3CC(=O)NCc2ccc(F)cc2)CC1,x,8.2µM*,x,x,12µM*,x
COc1ccc2[nH]cc(CCNC(=O)COc3ccc4ccc(=O)oc4c3)c2c1,-1%,21µM*,4%,-23,u,-26%
CCc1ccc(CNC(=O)CSc2cc(=O)n(CC)c3ccccc23)cc1,x,8.2µM*,x,x,21µM*,x
O=C(Cn1ccc2cc(S(=O)(=O)N3CCCCCC3)ccc21)NCCc1ccc(Cl)cc1,x,18µM*,x,x,16µM*,x
CCC(C)[C@H](NC(=O)C1CCN(C(=O)[C@H](Cc2ccccc2)NS(=O)(=O)c2ccc(C)cc2)CC1)C(=O)O (stereo not given in full),u,4%,19%,27,15%,-6%
Cc1ccc(-n2ncc3c(N4CCCC4)ncnc32)c(C)c1,-3%,-8%,-2%,0,-3%,1%
SMILES,HT1080 IDH1KD tx,DT40 TDP1 no CPT,HT1080NT lethal,IL1B secr inh,DT40 TDP1 CPT,ELG1 repair inh
O=C(c1cc(Cl)ccc1O)N1CCN(S(=O)(=O)Cc2ccccc2)CC1,-3%,-20%,-3%,48,-21%,u
Cc1cc(OC(C)C(=O)NC2CC(C)(C)NC(C)(C)C2)c2c(C)c(C)c(=O)oc2c1 (stereo not given),-1%,-23%,-2%,u,-23%,x
N/C(Cc1ccc([N+](=O)[O-])cc1)=N\OC(=O)c1ccc([N+](=O)[O-])cc1,-4%,u,-1%,u,u,-6%
CCOc1ncccc1C(=O)Nc1cc(S(=O)(=O)N2CCCCCC2)ccc1OC,2%,8%,-1%,10,6%,4%
CC(C)c1nnc(NC(=O)c2nc(SCc3ccc(F)cc3)ncc2Cl)s1,x,-3%,x,x,-20%,x
Clc1cccc(-c2nc3ccc(Cl)cn3c2Cc2ccccc2)c1,u,16µM*,-21%,20,u,x
CCOC(=O)[C@H]1[C@H]2COc3ccccc3[C@@H]2N2C(=O)c3ccc(Cl)cc3NC(=O)[C@@]12C,-6%,u,u,-67*,u,-3%
COc1cccc(CN(C)C(=O)C2CCN(S(=O)(=O)c3cccs3)CC2)c1OC,0%,u,-3%,-11,-22%,u
COc1ccccc1Cn1cc(C(=O)c2ccc(C)cc2)c(=O)c2cc3c(cc21)OCCO3,x,21µM*,x,x,15µM*,x
CC(C)C(=O)Nc1ncc(Cc2ccccc2Cl)s1,-15%,1%,-1%,5,20%,6%
COCCn1c(N)c(C(=O)c2cccc(S(=O)(=O)N3CCCCCC3)c2)c(=O)[nH]c1=O,1%,-27%,-1%,0,u,-16%
CCOC(=O)[C@]12CCCC=C1N(Cc1ccc3c(c1)OCO3)C(=O)[C@H](CC(=O)N1CCN(C(=O)C3CC3)CC1)C2,3%,u,9%,25,u,x
Cc1cccc(NC(=O)c2ccc3c(c2)CCN3S(C)(=O)=O)c1,5%,-1%,-4%,-64*,-19%,u
Cc1ccc(NC(=O)c2cc(-c3ccc(C)o3)nc3ccccc23)cc1,u,u,u,19,u,1%
